{"source": "PubChem BioAssay AID1835", "about": "(Johns Hopkins Ion Channel Center, 2009)", "note": "In all, about 2,400 compounds went through this assay and about 750 (31%) were called active.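 Rule for the calls: active = median signal gain over dofetilide-blocked control wells reaching their mean plus 3 SD, so readout 1 at least 0; inactive = the rest.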 The list shows a part of the results.", "data": [{"target": "Voltage-gated inwardly rectifying potassium channel KCNH2 (Homo sapiens) (UniProt Q12809)", "sequence (Q12809 whole entry, looked up)": "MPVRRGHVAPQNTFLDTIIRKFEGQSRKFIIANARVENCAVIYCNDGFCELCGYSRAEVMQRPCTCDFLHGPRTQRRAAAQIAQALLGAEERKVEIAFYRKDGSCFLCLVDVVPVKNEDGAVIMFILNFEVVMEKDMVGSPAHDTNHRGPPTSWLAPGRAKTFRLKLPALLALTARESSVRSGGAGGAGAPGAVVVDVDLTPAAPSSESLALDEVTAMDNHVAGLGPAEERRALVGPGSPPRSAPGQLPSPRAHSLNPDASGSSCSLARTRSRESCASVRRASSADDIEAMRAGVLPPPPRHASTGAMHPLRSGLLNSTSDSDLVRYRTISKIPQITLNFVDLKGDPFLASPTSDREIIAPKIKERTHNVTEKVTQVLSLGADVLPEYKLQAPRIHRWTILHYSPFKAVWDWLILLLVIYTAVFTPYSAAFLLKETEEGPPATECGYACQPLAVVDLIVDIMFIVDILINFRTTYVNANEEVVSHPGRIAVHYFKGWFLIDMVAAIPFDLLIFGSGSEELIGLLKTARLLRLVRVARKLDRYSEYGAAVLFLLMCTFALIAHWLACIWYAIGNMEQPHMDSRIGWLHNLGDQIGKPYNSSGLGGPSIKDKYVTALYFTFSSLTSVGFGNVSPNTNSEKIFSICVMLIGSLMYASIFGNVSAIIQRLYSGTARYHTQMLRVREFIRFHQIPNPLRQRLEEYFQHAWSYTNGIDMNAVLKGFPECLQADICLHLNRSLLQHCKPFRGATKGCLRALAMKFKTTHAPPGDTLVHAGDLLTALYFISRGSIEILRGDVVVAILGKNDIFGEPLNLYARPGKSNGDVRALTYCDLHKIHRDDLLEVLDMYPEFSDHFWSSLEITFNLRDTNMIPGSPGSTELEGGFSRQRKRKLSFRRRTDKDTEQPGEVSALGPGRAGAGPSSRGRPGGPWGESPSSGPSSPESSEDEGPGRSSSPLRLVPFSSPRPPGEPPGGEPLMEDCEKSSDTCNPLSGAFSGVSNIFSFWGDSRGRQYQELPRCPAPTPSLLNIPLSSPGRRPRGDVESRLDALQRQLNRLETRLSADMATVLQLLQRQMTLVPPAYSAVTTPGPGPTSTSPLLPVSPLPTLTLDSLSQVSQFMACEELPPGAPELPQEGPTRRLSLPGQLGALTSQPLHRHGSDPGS", "assay": "modulators restoring hERG flux under dofetilide – cell-based, thallium flux, duplicate retest, dofetilide IC70, confirmation (AID 1835)", "details": "hERG cell line, FluxOR thallium flux, dofetilide-blocked; at 10 µM; active compounds read high", "values": [{"smiles": "O=C1NC(=O)/C(=C/c2cc3c(cc2Br)OCO3)S1", "activity increase over dofetilide control, less the hit threshold": "-17% (inactive)"}, {"smiles": "O=C(CSCc1cnn(-c2ccccc2)c1-n1cccc1)NCc1cccnc1", "activity increase over dofetilide control, less the hit threshold": "-22% (inactive)"}, {"smiles": "COc1ccc(CC(=O)Nc2ccc(-c3noc(-c4ccccc4OC)n3)cc2)cc1", "activity increase over dofetilide control, less the hit threshold": "-18% (inactive)"}, {"smiles": "CCC(=O)Nc1cc(=O)[nH]c2ncnn12", "activity increase over dofetilide control, less the hit threshold": "-24% (inactive)"}, {"smiles": "COc1ccc(CN2CCn3ncc(C(=O)Nc4ccccc4)c3C2=O)cc1", "activity increase over dofetilide control, less the hit threshold": "-16% (inactive)"}, {"smiles": "CC(C)COn1c(=S)[nH]c2ccccc2c1=O", "activity increase over dofetilide control, less the hit threshold": "18% (active)"}, {"smiles": "Cc1ccc(Cn2c(O)c(N=NC(=S)Nc3ccccc3F)c3ccccc32)cc1", "activity increase over dofetilide control, less the hit threshold": "-13% (inactive)"}, {"smiles": "O=C(Nc1nc2c(Br)cc(Br)cc2c(=O)s1)C1CCC1", "activity increase over dofetilide control, less the hit threshold": "1% (active)"}, {"smiles": "CCc1ccc(/C=C/C(=O)c2cc(Br)ccc(=O)c2O)cc1", "activity increase over dofetilide control, less the hit threshold": "13% (active)"}, {"smiles": "Cc1nc(SCC(=O)NCC2CCCO2)c2c3c(sc2n1)CCCC3", "note": "(stereo not given)", "activity increase over dofetilide control, less the hit threshold": "9% (active)"}, {"smiles": "CCNC(=O)C/C(C)=N/NC(=O)C(=O)Nc1ccc(CC)cc1", "activity increase over dofetilide control, less the hit threshold": "9% (active)"}, {"smiles": "CCOC(=O)c1[nH]c(=O)[nH]c1COC(=O)c1cc2ccccc2o1", "activity increase over dofetilide control, less the hit threshold": "-2% (inactive)"}, {"smiles": "O=C(COC(=O)c1cc(Br)ccc1O)Nc1cccnc1Cl", "activity increase over dofetilide control, less the hit threshold": "-14% (inactive)"}, {"smiles": "O=C(NC(=S)NCc1ccccc1)c1cccs1", "activity increase over dofetilide control, less the hit threshold": "23% (active)"}, {"smiles": "CCCCCCc1c(O)nc(SCC(=O)O)[nH]c1=O", "activity increase over dofetilide control, less the hit threshold": "-16% (inactive)"}, {"smiles": "Cc1cc(C)c(S(=O)(=O)c2ccccc2)c(OC(=O)c2c(F)cccc2Cl)n1", "activity increase over dofetilide control, less the hit threshold": "-30% (inactive)"}, {"smiles": "COc1ccc(OC)c(S(=O)(=O)NCc2cn3cccc(C)c3n2)c1", "activity increase over dofetilide control, less the hit threshold": "-17% (inactive)"}, {"smiles": "Cc1ccc(-n2c(=S)[nH]c3sc4c(c3c2=O)CCC4)cc1", "activity increase over dofetilide control, less the hit threshold": "-1% (inactive)"}, {"smiles": "O=C(O)c1ccc2c3n(nc2c1)-c1ccc(Cl)cc1CO3", "activity increase over dofetilide control, less the hit threshold": "-7% (inactive)"}, {"smiles": "Cc1ccc(CNC(=O)CN(C(=O)C2(C)CC(=O)N=C3C=CC=CN32)c2ccccc2F)cc1", "note": "(stereo not given)", "activity increase over dofetilide control, less the hit threshold": "-8% (inactive)"}, {"smiles": "CN(c1cccc(NS(=O)(=O)c2cccc([N+](=O)[O-])c2)c1)S(C)(=O)=O", "activity increase over dofetilide control, less the hit threshold": "-19% (inactive)"}, {"smiles": "COc1cccc(C(=O)CC(=O)C(=O)Nc2ccc(C)cc2Cl)c1", "activity increase over dofetilide control, less the hit threshold": "50% (active)"}, {"smiles": "O=c1ccn(CCCBr)c(=O)[nH]1", "activity increase over dofetilide control, less the hit threshold": "-8% (inactive)"}, {"smiles": "Cc1oc(/N=C/c2ccc(F)cc2)c(C#N)c1C", "activity increase over dofetilide control, less the hit threshold": "-20% (inactive)"}, {"smiles": "CC(C)(C)OC(=O)N1CCC2(CC1)Oc1ccc(Cl)cc1C(=O)C21CC(c2ccc(Cl)cc2)=NO1", "note": "(stereo not given)", "activity increase over dofetilide control, less the hit threshold": "-19% (inactive)"}, {"smiles": "O=C(CSc1nc2ccccc2o1)NCc1n[nH]c(=O)c2ccccc12", "activity increase over dofetilide control, less the hit threshold": "-4% (inactive)"}, {"smiles": "Nn1c(SCC(=O)Nc2ccc(F)cc2)nnc1C1CCCCC1", "activity increase over dofetilide control, less the hit threshold": "-24% (inactive)"}, {"smiles": "O=C1CSC(=S)N1/N=C/c1cc(Br)ccc1O", "activity increase over dofetilide control, less the hit threshold": "7% (active)"}, {"smiles": "CC(C)(C)c1ccc(C(=O)CC(=O)c2cc(Cl)ccc2O)cc1", "activity increase over dofetilide control, less the hit threshold": "17% (active)"}, {"smiles": "CCOC(=O)c1c(NS(=O)(=O)c2ccc(Br)cc2)sc2c1CCC2", "activity increase over dofetilide control, less the hit threshold": "68% (active)"}, {"smiles": "O=C(O)CCCNC(=O)c1nn(Cc2ccccc2)c(=O)c2ccccc12", "activity increase over dofetilide control, less the hit threshold": "3% (active)"}, {"smiles": "Cn1c(=O)c2sccc2n(Cc2cccc(Br)c2)c1=O", "activity increase over dofetilide control, less the hit threshold": "-11% (inactive)"}, {"smiles": "Cc1ccc(CN2CCN(CC(=O)NC(C)c3ccc4c(c3)OCCO4)C2=O)cc1", "note": "(stereo not given)", "activity increase over dofetilide control, less the hit threshold": "-9% (inactive)"}, {"smiles": "CC(NC(=O)COC(=O)C1CCC1)c1ccccc1", "note": "(stereo not given)", "activity increase over dofetilide control, less the hit threshold": "-6% (inactive)"}, {"smiles": "O=C1NCCN1Cc1ccccc1F", "activity increase over dofetilide control, less the hit threshold": "-20% (inactive)"}, {"smiles": "COc1ccc(NC(=O)c2ccc(COCC(F)(F)C(F)F)cc2)cc1", "activity increase over dofetilide control, less the hit threshold": "-14% (inactive)"}, {"smiles": "O=C(COC(=O)c1cc[n+]([O-])cc1)Nc1cc([N+](=O)[O-])ccc1Cl", "activity increase over dofetilide control, less the hit threshold": "-20% (inactive)"}, {"smiles": "Cc1ccc(C2c3c(-c4ccccc4O)n[nH]c3C(=O)N2Cc2ccncc2)cc1", "note": "(stereo not given)", "activity increase over dofetilide control, less the hit threshold": "-3% (inactive)"}, {"smiles": "O=c1c2ccc(Cl)cc2nc(-c2ccc([N+](=O)[O-])cc2)n1O", "activity increase over dofetilide control, less the hit threshold": "16% (active)"}, {"smiles": "Cc1ccc(/C=C/C(=O)c2ccccc(=O)c2O)cc1C", "activity increase over dofetilide control, less the hit threshold": "8% (active)"}, {"smiles": "O=C(O)CC1S/C(=N/N=C/c2ccc(-c3ccccc3[N+](=O)[O-])o2)NC1=O", "note": "(stereo not given)", "activity increase over dofetilide control, less the hit threshold": "-22% (inactive)"}, {"smiles": "Cn1c2ccccc2c(=O)c2c(=O)n(Cc3ccco3)c(-c3ccc(Cl)cc3Cl)nc21", "activity increase over dofetilide control, less the hit threshold": "-10% (inactive)"}, {"smiles": "CCCCSc1nnc(CCC)n1N", "activity increase over dofetilide control, less the hit threshold": "-21% (inactive)"}, {"smiles": "O=C(NC(=S)Nc1ccc(N2CCCCC2)c(Cl)c1)c1cccs1", "activity increase over dofetilide control, less the hit threshold": "23% (active)"}, {"smiles": "O=C(NC(=S)Nc1cccc(Cl)c1)c1cncc(Br)c1", "activity increase over dofetilide control, less the hit threshold": "-10% (inactive)"}, {"smiles": "Cc1ccc(OCC(=O)Nn2cnc3ccccc32)cc1", "activity increase over dofetilide control, less the hit threshold": "-11% (inactive)"}, {"smiles": "Cc1ccc(C(C)C)cc1OCCn1cncn1", "activity increase over dofetilide control, less the hit threshold": "-24% (inactive)"}, {"smiles": "Cc1ccc(S(=O)(=O)Nc2c(C)[nH]c(=O)[nH]c2=O)cc1C", "activity increase over dofetilide control, less the hit threshold": "-13% (inactive)"}, {"smiles": "O=C(NC(=S)NNC(=O)c1cccs1)c1ccc(Br)o1", "activity increase over dofetilide control, less the hit threshold": "-23% (inactive)"}, {"smiles": "Cc1cc(C(=O)CCC(=O)NC(C)c2ccc(S(N)(=O)=O)cc2)c(C)s1", "note": "(stereo not given)", "activity increase over dofetilide control, less the hit threshold": "-15% (inactive)"}, {"smiles": "CCN(CC)C(=S)NC(=O)c1ccc(F)cc1", "activity increase over dofetilide control, less the hit threshold": "-9% (inactive)"}, {"smiles": "CCCCOC(=O)c1ccc(NC(=S)NC(=O)c2c(Cl)cnn2C)cc1", "activity increase over dofetilide control, less the hit threshold": "-11% (inactive)"}, {"smiles": "O=C(c1ccc2c(c1)N(Cc1ccccc1F)C(=O)c1ccccc1S2(=O)=O)N1CCCC1", "activity increase over dofetilide control, less the hit threshold": "-10% (inactive)"}, {"smiles": "O=C(CSc1nc(N2CCCCC2)nc(N2CCCCC2)n1)c1ccccc1", "activity increase over dofetilide control, less the hit threshold": "-16% (inactive)"}, {"smiles": "COC(=O)Oc1ccc(/C=C/C(=O)OC(C)C)cc1OC(=O)OC", "activity increase over dofetilide control, less the hit threshold": "2% (active)"}, {"smiles": "COc1ccc(-c2ccc3c(N)c(C(=O)c4ccc(OC)c(OC)c4)sc3n2)cc1", "activity increase over dofetilide control, less the hit threshold": "-9% (inactive)"}, {"smiles": "COc1ccc(C(=O)CC(=O)C(=O)Nc2ccccc2)cc1", "activity increase over dofetilide control, less the hit threshold": "5% (active)"}, {"smiles": "CC(C)c1ccc(OCC(=O)NN2C(=O)c3ccccc3C2=O)c(Br)c1", "activity increase over dofetilide control, less the hit threshold": "-17% (inactive)"}, {"smiles": "O=C1OC(/C=C/c2ccccc2)=NC/1=C/c1ccco1", "activity increase over dofetilide control, less the hit threshold": "-15% (inactive)"}, {"smiles": "O=C(CCl)NCCN1C(=O)S/C(=C\\c2cccnc2)C1=O", "activity increase over dofetilide control, less the hit threshold": "-5% (inactive)"}, {"smiles": "Cc1cccc(C(=O)NC(=S)N(C)C2CCCCC2)c1", "activity increase over dofetilide control, less the hit threshold": "21% (active)"}, {"smiles": "O=C(Cn1c(=O)c2cccn2c2ccccc21)NCCc1ccc(Cl)cc1", "activity increase over dofetilide control, less the hit threshold": "-16% (inactive)"}, {"smiles": "O=C(NC(=S)Nc1ccccc1Cl)c1ccco1", "activity increase over dofetilide control, less the hit threshold": "18% (active)"}, {"smiles": "COc1ccc(/C=N/NC(=O)c2ccncc2)cc1CN1CCCc2ccccc21", "activity increase over dofetilide control, less the hit threshold": "3% (active)"}, {"smiles": "Cc1cccc(-n2cc(-c3ccccc3)[nH]c2=S)c1", "activity increase over dofetilide control, less the hit threshold": "-6% (inactive)"}]}]}
